The list is not random: actives were taken first. Their share in the collection is about 12%.
ALDH1A1 inh – qHTS Assay for Inhibitors of Aldehyde Dehydrogenase 1 (ALDH1A1) | Aldehyde dehydrogenase 1A1 (Homo sapiens), P00352 | Purified ALDH1A1, NADH fluorescence, propionaldehyde substrate | Potency, µM (doses to about 75.3 µM), actives largely listed as inhibitors | hit rate 7.3% among 220,000; active = well fitted inhibition curve with a large enough effect, not every such curve was filed as active; inconclusive = small, poorly fitted or top-dose-only effect, or another doubt; inactive = no such curve, though single readings can be large or run the other way
PLK1 PBD inh – qHTS for Inhibitors of PLK1-PDB (polo-like kinase 1 - polo-box domain): Primary Screen. hit rate 2.8% among 360,000. AID 720504, 2013. Serine/threonine-protein kinase PLK1 (Homo sapiens), P53350. Potency, µM, actives largely listed as inhibitors. Plk1 PBD binding of FITC phosphopeptide, fluorescence polarization; also: series mostly up to about 57 µM; nearly all actives have a fitted effect of over 65% in size
RORg inh – qHTS for inhibitors of ROR gamma transcriptional activity. Nuclear receptor ROR-gamma (Mus musculus), P51450. Drosophila S2 Gal4-RORgamma UAS-luciferase reporter, 20 h. Potency, µM (series often up to 53.6 µM), most hits filed as inhibitors. hit rate 5.4% among 310,000. AID 2551, 2010; also: nearly all actives have a fitted effect of over 60% in size
Target sequence (P51450 whole entry, looked up, the tested form may be a part): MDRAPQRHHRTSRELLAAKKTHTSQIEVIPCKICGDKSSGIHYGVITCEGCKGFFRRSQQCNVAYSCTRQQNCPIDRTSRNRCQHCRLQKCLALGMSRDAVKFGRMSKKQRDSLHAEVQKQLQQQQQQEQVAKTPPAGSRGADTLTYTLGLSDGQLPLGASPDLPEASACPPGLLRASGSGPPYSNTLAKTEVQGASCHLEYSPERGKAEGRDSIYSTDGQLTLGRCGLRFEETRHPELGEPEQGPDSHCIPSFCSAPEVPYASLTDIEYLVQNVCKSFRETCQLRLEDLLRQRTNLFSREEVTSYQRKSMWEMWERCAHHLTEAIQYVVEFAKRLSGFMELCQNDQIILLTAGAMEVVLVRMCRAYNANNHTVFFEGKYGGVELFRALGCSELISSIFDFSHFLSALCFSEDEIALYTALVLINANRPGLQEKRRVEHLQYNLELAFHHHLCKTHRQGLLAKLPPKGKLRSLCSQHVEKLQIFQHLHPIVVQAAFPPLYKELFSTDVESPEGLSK
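Stably transfected Drosophila Schneider cells are the test system, with ROR gamma fused to Gal4 and luciferase under UAS control; luminescence is read after 20 hr of 700 uM copper sulfate induction at ambient temperature.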
Sfp inh – qHTS Assay for Inhibitors of Bacillus subtilis Sfp phosphopantetheinyl transferase (PPTase) | 4'-phosphopantetheinyl transferase ffp (Bacillus subtilis), Q9F4F7 | Biochemical Sfp PPTase activity, qHTS | Potency, µM, hits mostly inhibitors | hit rate 3.5% among 310,000;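 also: the enzyme is Sfp with the accession as filed and its product quenches rhodamine fluorescence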
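Fluorescence-quenching assay: 15 nM Sfp-PPTase preincubated 15 min at room temperature with compound, then 5 uM rhodamine-CoA and 12.5 uM BHQ-2-labelled YbbR peptide added. Fluorescence (ex 525/em 598 nm) read at start and after 30 min; difference gives rate.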
Gal4-VP16 FLuc – VP16 counterscreen qHTS for inhibitors of ROR gamma transcriptional activity; Drosophila S2 Gal4-VP16 UAS-luciferase, luminescence, 20 h; Potency, µM (highest dose often 53.6 µM), usual class: inhibitors; hit rate 3.5% among 310,000; AID 2546, 2010;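 also: Gal4-VP16 expression switched on by copper sulfate through the metallothionein promoter; nearly all actives have a fitted effect of over 50% in size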
Large screens that a line does not name were inactive. Unless noted, calls follow the shape of the dose curve; as a rule, active = well fitted curve in the direction sought with a large enough effect; inconclusive = small, poorly fitted or top-dose-only effect, or another doubt; inactive = no such curve, though single readings can be large; an effect the other way counts as inactive or inconclusive.

O=C1C2C3C=CC(C3)C2C(=O)N1c1ccc2c(c1)OCO2 (configuration not stated)	ALDH1A1 inh inconclusive
CC(C)C(=O)N(c1ccc(F)cc1)C1C=CS(=O)(=O)C1 (configuration not stated)	ALDH1A1 inh 28µM
Cc1ccc(OCCSc2nc3ncnc(N)c3[nH]2)cc1	PLK1 PBD inh 9.47µM
CCOC(=O)c1cc2c(C)n(-c3ccc(OCC)cc3)c(C)c2ccc1=O	ALDH1A1 inh inconclusive, RORg inh inconclusive, Sfp inh 79µM
Cc1ccc(NC(=S)Nc2cc(-c3ccccc3)[nH]n2)cc1Cl	ALDH1A1 inh inconclusive, RORg inh 0.794µM, Gal4-VP16 FLuc 2.24µM
CCCNC(=O)OC[C@@H]1O[C@H](CCO/N=C2\c3cc(OC)ccc3O[C@H](c3cccc(OC)c3)[C@H]2O)C=C[C@@H]1Oc1ccc(OC)cc1	none (no result: PLK1 PBD inh)
CCSc1nnc(NC(=O)C(C)(C(F)(F)F)C(F)(F)F)s1	RORg inh inconclusive, Gal4-VP16 FLuc inconclusive
COC(=O)C1=C(C)NC(=O)NC1c1ccc([N+](=O)[O-])o1 (configuration not stated)	none
Cc1ccc(NC(=S)NCc2ccc3c(c2)cc(C)n3C)c(C)c1	ALDH1A1 inh inconclusive, PLK1 PBD inh 19µM, RORg inh 1µM, Gal4-VP16 FLuc 13µM
N#Cc1c(-c2ccccc2)[nH]c(=S)[nH]c1=O	Sfp inh 50µM
O=C(c1csnn1)N1CCC[C@@]2(CCN(c3ncccn3)C2)C1	Sfp inh inconclusive (no result: PLK1 PBD inh)
CCOC(=O)c1c(/N=C/c2cccc([N+](=O)[O-])c2O)sc(C)c1C	ALDH1A1 inh 13µM, PLK1 PBD inh inconclusive, RORg inh inconclusive, Sfp inh 40µM, Gal4-VP16 FLuc inconclusive
COC(=O)Cc1coc2cc(OC)ccc12	none (no result: ALDH1A1 inh, RORg inh, Sfp inh, Gal4-VP16 FLuc)
CCOC(=O)C1CCCN(C(=O)c2cc(C#N)cs2)CC1 (configuration not stated)	none (no result: ALDH1A1 inh, RORg inh, Sfp inh, Gal4-VP16 FLuc)
COc1ccc2cc(/C(C)=N/NC(=S)Nc3cc(S(=O)(=O)N4CCOCC4)ccc3N3CCOCC3)ccc2c1	ALDH1A1 inh inconclusive, RORg inh 6.3µM (no result: PLK1 PBD inh)
CCOc1cc(CNCCc2c[nH]c3ccccc23)cc(Cl)c1OCC(N)=O	RORg inh inconclusive, Gal4-VP16 FLuc inconclusive (no result: ALDH1A1 inh)
C[C@@H]1CN([C@H](C)CO)C(=O)CCCn2nncc2CO[C@@H]1CN(C)C(=O)Nc1ccc2c(c1)OCO2	none (no result: ALDH1A1 inh, RORg inh, Sfp inh, Gal4-VP16 FLuc)
Fc1ccccc1-n1[nH]nnc1=S	ALDH1A1 inh 2.24µM, PLK1 PBD inh inconclusive, RORg inh inconclusive, Sfp inh 25.1µM
O=C(C1=C[C@@H]2[C@H]3C(=O)N(c4ccc(Cl)cc4)C(=O)[C@H]3[C@@H](C(=O)c3ccc(Cl)cc3)N2C=C1)c1ccccc1	ALDH1A1 inh 14µM
CN1C(=O)c2ccc(NC(=O)c3cccc4ccccc34)cc2C1=O	none (no result: ALDH1A1 inh)
O=C(O)c1c2c(nc3ccccc13)/C(=C/c1ccc(O)cc1)CC2	ALDH1A1 inh inconclusive, PLK1 PBD inh 19µM, RORg inh 7.9µM, Gal4-VP16 FLuc 13µM
CCc1nc2c(OCc3ccccc3)cccn2c1N(C)C(=O)c1ccc2c(c1)OCO2	none (no result: ALDH1A1 inh, RORg inh, Sfp inh, Gal4-VP16 FLuc)
O=C(NNc1nc(-c2ccccc2)cs1)c1ccco1	RORg inh 3.5µM, Gal4-VP16 FLuc 5µM
CCC1OCCC=CC1C (configuration not stated)	none (no result: PLK1 PBD inh)
COc1ccc(N(C(=O)Cc2cccs2)C2C=CS(=O)(=O)C2)cc1 (configuration not stated)	ALDH1A1 inh 28µM
Cc1oc(C(C)(C)C)cc1C(=O)NCc1ccc2c(c1)OCO2	RORg inh inconclusive, Gal4-VP16 FLuc inconclusive
CC1=CC(C)(C)NC(=S)N1c1cc(C)cc(C)c1	RORg inh 3.5µM, Gal4-VP16 FLuc inconclusive
COc1cc(C(=O)NCCc2ccc(F)cc2)c([N+](=O)[O-])cc1OC	PLK1 PBD inh 13.4µM
Cc1cc(NC(=S)N(CCCN2CCN(C)CC2)Cc2ccco2)ccc1Cl	RORg inh inconclusive
CCCCCCCCCCCCCCCC(=O)N[C@H](CN1CCOCC1)[C@H](O)c1ccccc1	none (no result: PLK1 PBD inh)
CCCN1CCN(C(=S)Nc2ccc(SC(F)F)cc2)CC1	none
CCOC(=O)C1CCN(C(=O)c2ccc(S(=O)(=O)Nc3ccccc3OC)cc2)CC1	none (no result: ALDH1A1 inh, RORg inh, Sfp inh, Gal4-VP16 FLuc)
CCOc1ccc(N2CC(C(=O)Nc3nnc(CC)s3)CC2=O)cc1 (configuration not stated)	Sfp inh 56.2µM (no result: ALDH1A1 inh)
Cc1cc(C)cc(NC(=S)Nc2ccc(Cl)c(Cl)c2)c1	ALDH1A1 inh inconclusive, RORg inh 10µM, Gal4-VP16 FLuc inconclusive
COc1ccccc1-c1nnc(NC(=O)C2=COCCO2)o1	RORg inh 2.2µM, Gal4-VP16 FLuc 2.8µM
COc1ccc(-c2csc(NC(=O)CSc3nc(C)nc4sc(C(=O)O)c(C)c34)n2)cc1	ALDH1A1 inh inconclusive, PLK1 PBD inh 19µM
COc1cc(/C=C/C(=O)Nc2ccc(S(=O)(=O)Nc3ncccn3)cc2)ccc1OCC#N	none (no result: ALDH1A1 inh, RORg inh, Sfp inh, Gal4-VP16 FLuc)
CCOC(=O)c1c(NC(=O)Cn2cnc([N+](=O)[O-])n2)sc(C)c1C	ALDH1A1 inh 31.6µM, PLK1 PBD inh 23.8µM
Cc1sc2nc3c(C(=O)N4CCCC4)cc(C(=O)c4ccccc4O)cn3c(=O)c2c1C	ALDH1A1 inh 20µM, PLK1 PBD inh 23.8µM, Sfp inh 22.4µM
O=C(CSc1nncs1)Nc1nnc(-c2ccccc2)o1	RORg inh 11µM, Sfp inh inconclusive, Gal4-VP16 FLuc inconclusive (no result: ALDH1A1 inh)
COc1cccc(/C=N/Nc2ncnc(Cl)c2N)c1O	RORg inh 1.78µM, Gal4-VP16 FLuc 3.16µM
O=P1(O)CC2=C(CC=CC2)C1	none (no result: ALDH1A1 inh, RORg inh, Sfp inh, Gal4-VP16 FLuc)
O=C(CSc1ncn[nH]1)NCc1ccccc1	none
COc1ccccc1CNCC(O)(c1ccc(F)cc1)c1ccc(F)cc1	none (no result: ALDH1A1 inh)
O=C(CCCOc1ccccc1)N1CCc2ccccc2C1	RORg inh inconclusive
CSc1n[nH]c2nc3c(c(=O)n12)C1(CCCCC1)Cc1ccccc1-3	ALDH1A1 inh inconclusive, PLK1 PBD inh 23.8µM, Sfp inh 17.8µM
Nc1cccc2c1C(=O)N(C(=O)c1ccc(Cl)c(S(=O)(=O)N3CCCCCC3)c1)C2=O	ALDH1A1 inh inconclusive, PLK1 PBD inh inconclusive
CN1/C(=C/C(=O)c2nc(S(C)(=O)=O)ncc2Cl)C(C)(C)c2ccccc21	ALDH1A1 inh inconclusive, PLK1 PBD inh inconclusive, RORg inh 3.2µM, Gal4-VP16 FLuc 5.6µM
COc1ccc(-c2ccc3c(c2)c(Sc2ccccc2)c(-c2ccccc2)n3C)cc1	none (no result: ALDH1A1 inh, RORg inh, Sfp inh, Gal4-VP16 FLuc)
Cn1cccc1C(=O)N1CCC2(CCCN(c3ccncc3)C2)CC1	none (no result: PLK1 PBD inh)
CCCOc1ccc(C(=O)NCCN2CCOCC2)cc1	none (no result: ALDH1A1 inh)
